For nine compounds, z-score and composite z-score results are on record in PubChem BioAssay.

The source made the active and inactive calls.

Test [1] can be described thus: E. coli DRC41 culture turbidity changes, primary screen, E. coli filamentation inducer project, strain DRC41, OD650, 48 h (AID 1152).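 Further: E. coli MC1000 strain DRC41 lacking acrAB efflux pump and sulA.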 The settings on record: E. coli DRC41 (acrAB sulA), higher = more signal, called active from +8 up or from −8 down.
Test [2] is described as follows: small-molecule binders of probe aLefty1, primary screen, biochemical, small-molecule microarray, 635/667 nm fluorescence (AID 1153).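 Further: score merges spot fluorescence with signal-to-noise ratio from the scanned slide images.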 The note with it: higher = more signal.
Test [3] in a line: PSAC antagonists in infected red cells, primary screen, cell-based, P. falciparum Indochina, OD700, 1 h (AID 1154). The note with it: P. falciparum Indochina infected RBC osmotic lysis, higher = more signal, called active from +8 up or from −8 down.
Test [4] is described as follows: PSAC antagonists in infected red cells, primary screen, cell-based, P. falciparum Indochina, OD700, 2 h (AID 1155).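 Further: lysis reports solute entry through the parasite surface anion channel PSAC; channel blockers reduce lysis of infected cells.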 The note with it: P. falciparum Indochina infected erythrocytes, osmotic lysis OD700; higher = more signal, called active from +8 up or from −8 down.
A short description of test [5]: osmotic lysis modulators in infected erythrocytes, primary screen, PSAC antagonist project, cell-based, P. falciparum Indochina, OD700, 3 h (AID 1156). The note with it: higher = more signal, called active from +8 up or from −8 down.
A short description of test [6]: PSAC antagonists in infected red cells, primary screen, cell-based, P. falciparum Indochina, OD700, 18 h (AID 1157). The note with it: P. falciparum Indochina infected erythrocytes, osmotic lysis OD700, 18 h; higher = more signal, called active from +8 up or from −8 down.
Test [7] is described as follows: modulators of S6 phosphorylation in cells, primary screen, cell-based, A549, cytoblot, luminescence, serum-stimulated (AID 1158).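 Further: serum-stimulated A549 lung adenocarcinoma cells; signal is phosphorylated S6 detected by cytoblot immunostaining with HRP secondary.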 The note with it: A549 phospho-S6 cytoblot, 5 h, higher = more signal.
The target of test [8] is NADPH oxidase 2 (Homo sapiens) (UniProt P04839). In words: NOX2-dependent H2O2 signal modulators, primary screen, NOX inhibitor project, cell-based, HEK293-NOX2, PMA-stimulated, Amplex Red fluorescence (AID 1159). Further: test concentration not given here. The note with it: 45 min, higher = more signal, called active from +8 up or from −8 down.
In test [9] the target is NADPH oxidase 4 (Homo sapiens) (UniProt Q9NPH5). In words: NOX4-dependent H2O2 signal modulators, primary screen, NOX inhibitor project, cell-based, HEK293-NOX4, tetracycline-induced, Amplex Red fluorescence (AID 1160). The note with it: 45 min, higher = more signal, called active from +8 up or from −8 down.
For test [10], the target named is NADPH oxidase 5 (Homo sapiens) (UniProt Q96PH1). In words: NOX5-dependent H2O2 signal modulators, primary screen, NOX inhibitor project, cell-based, HEK293-NOX5, Amplex Red fluorescence (AID 1161). The settings on record: HEK293-NOX5, ionomycin, 45 min, higher = more signal.
Test [11] is described as follows: A549 cell viability effects, profiling panel, calcein-AM fluorescence, 48 h, basal (AID 1162). Further: test concentration not given here. The settings on record: higher = more signal.
Test [12] is described as follows: adipocyte viability effects, profiling panel, cell-based, 3T3-L1 adipocytes, calcein-AM fluorescence, 48 h, basal (AID 1163). Further: test concentration not given here. The note with it: 3T3-L1 adipocytes viability, higher = more signal.
Test [13] in a line: HepG2 cell viability effects, profiling panel, calcein-AM fluorescence, 48 h, basal (AID 1164). Further: test concentration not given here. The settings on record: higher = more signal.
Test [14] in a line: MM1S cell viability effects, profiling panel, calcein-AM fluorescence, 48 h, basal (AID 1165).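 Further: viability of MM1S multiple myeloma cells under basal unstimulated conditions; test concentration not given here.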 The settings on record: higher = more signal.
Test [15] can be described thus: basal RPMI8226 viability, no added stimulus, profiling panel, cell-based, calcein-AM fluorescence, 48 h, PK04 Diversity Set (AID 1166).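 Further: cells grown under basal conditions without added stimulus; test concentration not given here.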 The settings on record: RPMI8226 myeloma viability, higher = more signal.
The nature of test [16]: basal HepG2 mitochondrial membrane potential changes, profiling panel, cell-based, JC-1 fluorescence, 24 h, 100 nL compound (AID 1167). Further: test concentration not given here. The settings on record: higher = more signal.
Test [17] can be described thus: basal 3T3-L1 adipocyte mitochondrial potential changes, profiling panel, cell-based, JC-1 fluorescence, 3T3-L1 adipocytes, 24 h, 100 nL compound (AID 1168). Further: test concentration not given here. The note with it: JC-1 mitochondrial fluorescence, higher = more signal, called active from +8 up or from −8 down.
Test [18] can be described thus: basal RPMI8226 mitochondrial membrane potential changes, profiling panel, cell-based, JC-1 fluorescence, 24 h, 100 nL compound (AID 1169). Further: test concentration not given here. The note with it: RPMI8226 myeloma, JC-1 mitochondrial potential fluorescence, higher = more signal.
A short description of test [19]: basal MM1S mitochondrial membrane potential changes, profiling panel, cell-based, JC-1 fluorescence, 24 h, 100 nL compound (AID 1170). Further: test concentration not given here. The settings on record: higher = more signal.
Test [20] can be described thus: A549 lung cancer cell viability effects, profiling panel, resazurin fluorescence, 24 h, PK04 Diversity Set (AID 1171). Further: test concentration not given here. The note with it: higher = more signal, called active from +8 up or from −8 down. A general note: The colour change of resazurin is a common sign of viable cells or microbes.

Chain of NADPH oxidase 5 (Homo sapiens) (Q96PH1 whole entry, looked up): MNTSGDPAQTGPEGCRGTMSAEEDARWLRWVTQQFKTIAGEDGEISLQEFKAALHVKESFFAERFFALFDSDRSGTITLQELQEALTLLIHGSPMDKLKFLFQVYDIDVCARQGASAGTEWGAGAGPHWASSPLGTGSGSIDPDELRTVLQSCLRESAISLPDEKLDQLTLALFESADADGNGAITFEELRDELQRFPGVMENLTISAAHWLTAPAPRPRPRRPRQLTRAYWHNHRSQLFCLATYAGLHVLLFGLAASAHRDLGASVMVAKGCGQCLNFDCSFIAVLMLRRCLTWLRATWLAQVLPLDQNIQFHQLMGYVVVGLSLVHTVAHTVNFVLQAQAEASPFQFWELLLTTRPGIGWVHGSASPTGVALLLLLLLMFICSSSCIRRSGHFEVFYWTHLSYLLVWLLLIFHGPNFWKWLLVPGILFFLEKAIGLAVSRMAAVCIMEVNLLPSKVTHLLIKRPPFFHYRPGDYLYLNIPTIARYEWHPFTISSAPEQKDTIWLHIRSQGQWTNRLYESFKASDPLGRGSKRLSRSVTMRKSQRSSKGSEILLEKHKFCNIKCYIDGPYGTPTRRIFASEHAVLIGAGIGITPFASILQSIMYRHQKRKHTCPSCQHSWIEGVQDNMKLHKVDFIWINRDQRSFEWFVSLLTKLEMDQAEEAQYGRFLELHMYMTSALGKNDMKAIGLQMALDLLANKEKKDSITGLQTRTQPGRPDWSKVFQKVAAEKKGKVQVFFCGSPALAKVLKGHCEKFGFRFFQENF
Chain of NADPH oxidase 4 (Homo sapiens) (Q9NPH5 whole entry, looked up): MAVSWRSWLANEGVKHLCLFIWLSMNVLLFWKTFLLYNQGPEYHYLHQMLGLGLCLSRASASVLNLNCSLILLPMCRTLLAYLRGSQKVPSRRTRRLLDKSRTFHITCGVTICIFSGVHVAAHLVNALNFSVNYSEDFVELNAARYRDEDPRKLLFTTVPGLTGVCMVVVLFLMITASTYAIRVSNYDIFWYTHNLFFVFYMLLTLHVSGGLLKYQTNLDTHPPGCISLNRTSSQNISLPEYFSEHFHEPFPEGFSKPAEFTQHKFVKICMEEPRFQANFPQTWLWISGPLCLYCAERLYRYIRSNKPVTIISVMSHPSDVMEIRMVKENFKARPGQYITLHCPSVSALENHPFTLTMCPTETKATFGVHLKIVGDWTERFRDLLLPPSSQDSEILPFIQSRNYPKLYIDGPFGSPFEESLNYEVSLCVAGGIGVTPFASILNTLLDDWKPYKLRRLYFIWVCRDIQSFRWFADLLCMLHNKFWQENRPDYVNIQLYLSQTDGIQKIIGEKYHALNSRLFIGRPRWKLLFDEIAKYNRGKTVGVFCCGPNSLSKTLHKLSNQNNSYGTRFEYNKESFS
Chain of NADPH oxidase 2 (Homo sapiens) (P04839 whole entry, looked up): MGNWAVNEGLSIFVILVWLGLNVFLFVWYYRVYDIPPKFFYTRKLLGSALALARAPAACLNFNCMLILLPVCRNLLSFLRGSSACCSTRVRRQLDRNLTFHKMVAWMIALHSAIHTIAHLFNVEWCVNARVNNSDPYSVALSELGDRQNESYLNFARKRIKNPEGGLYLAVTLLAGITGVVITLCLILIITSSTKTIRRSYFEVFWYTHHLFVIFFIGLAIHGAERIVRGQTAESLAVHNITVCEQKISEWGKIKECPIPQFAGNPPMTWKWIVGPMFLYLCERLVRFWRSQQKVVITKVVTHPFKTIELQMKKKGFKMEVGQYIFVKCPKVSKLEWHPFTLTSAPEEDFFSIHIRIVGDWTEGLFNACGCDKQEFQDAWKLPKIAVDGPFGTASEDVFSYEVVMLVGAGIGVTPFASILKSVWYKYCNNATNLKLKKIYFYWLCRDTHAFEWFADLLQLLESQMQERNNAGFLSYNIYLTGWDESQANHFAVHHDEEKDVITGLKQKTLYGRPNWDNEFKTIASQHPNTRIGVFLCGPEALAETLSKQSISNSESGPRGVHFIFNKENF

As for `O=C1C[C@@H](O)[C@@H](O)[C@@H]2[C@@H]3C(=O)N(Cc4ccccc4)C(=O)[C@@H]3CC[C@@H]12`, the z-score in [1] was -0.861 (inactive); in test [3], -0.0483 (inactive); in test [4], 0.141 (inactive); in [5] it was 0.0313 (inactive); in test [6], -0.014 (inactive); in [7] it was -0.224. The z-score in test [8] was 1.04 (inactive); in [9], 0.286 (inactive); in test [10], -0.0644; in [11], 0.249; in test [12], -0.118; in [13], 0.208. Moreover, the z-score in test [14] was 0.0158; in [15] it was -0.499; in [16], -0.229; in [17], 0.377 (inactive); in test [18] it was 0.139; in test [19], 0.431. Besides, the z-score in test [20] was 1.11 (inactive). The compound further gave a composite z-score in [2] of -0.0559.

As to `CON=CC[C@@H]1C=C[C@H](OC(C)=O)[C@@H](COC(C)=O)O1`, the z-score in [1] is -2.1 (inactive); in test [3], 0.0262 (inactive); in test [4], 0.0956 (inactive); in test [5] it was -0.833 (inactive); in [6], 0.245 (inactive); in [7] it was -0.841. Besides, the z-score in test [8] was 0.0851 (inactive); in test [9], -0.0561 (inactive); in test [10] it was -0.107; in test [11] it was 0.779; in test [12] it was -0.221; in test [13] it was -0.0589. The z-score in test [14] is -1.09; in test [15] it was -0.0741; in test [16], 0.308; in [17], -0.835 (inactive); in test [18], -0.589; in test [19], -0.0369. For the same compound, the z-score in [20] is -0.357 (inactive). Moreover, in test [2], the composite z-score stood at 0.171.

As for `C=Cc1ccc([C@H]2N[C@H](C(=O)O)CC[C@@H]2C)cc1`, the z-score was 0.374 (inactive) in test [1]; -0.27 (inactive) in [3]; -0.344 (inactive) in test [4]; -1.26 (inactive) in test [5]; -0.267 (inactive) in [6]; -0.599 in test [7]. Besides, the z-score in test [8] is 1.06 (inactive); in test [9], -0.0223 (inactive); in test [10], 0.0584; in [11], -0.241; in test [12], -0.173; in test [13], 0.453. In addition, the z-score is -0.568 in test [14]; -1.15 in [15]; 0.547 in test [16]; 0.0233 (inactive) in [17]; 0.239 in test [18]; 0.43 in test [19]. The z-score in test [20] is -0.439 (inactive). This compound registered a composite z-score in test [2] of -0.338.

For `CCC(=O)[C@@]1(O)C(=O)N2C(=C3C(=O)OCC[C@@H]31)N(Cc1ccccc1)C(C)=C(C(=O)OC)[C@H]2c1ccccc1`, the z-score in test [1] is -0.426 (inactive); in [3], 0.246 (inactive); in test [4], 0.633 (inactive); in test [5], -0.242 (inactive); in test [6], 0.465 (inactive); in test [7], -0.131. Also, the z-score in test [8] was 0.0553 (inactive); in [9] it was -0.147 (inactive); in test [10], 0.245; in test [11], -0.0783; in test [12], -1.09; in test [13], 0.237. For the same compound, the z-score was -0.184 in [14]; 0.596 in test [15]; -0.255 in test [16]; -0.0375 (inactive) in test [17]; -0.179 in test [18]; 0.676 in [19]. For the same compound, the z-score in test [20] is -0.342 (inactive). In test [2], the composite z-score was -0.103.

As to `CC(=O)OC[C@H]1O[C@H](CCON=C2[C@H]3CCn4c(=O)n(-c5ccccc5)c(=O)n4[C@H]3[C@H](O)[C@@H]3O[C@H]23)C=C[C@@H]1OC(C)=O`, the z-score in test [1] is 0.0711 (inactive); in test [3] it was 0.553 (inactive); in test [4], 0.0612 (inactive); in test [5], -0.192 (inactive); in [6], 0.269 (inactive); in test [7] it was -0.84. Besides, the z-score was -0.564 (inactive) in test [8]; 0.0641 (inactive) in [9]; -0.0303 in test [10]; 0.0488 in [11]; -1.08 in test [12]; 0.254 in test [13]. In addition, the z-score in test [14] is -0.775; in [15], -0.645; in test [16], -0.58; in [17], -0.91 (inactive); in [18], 0.602; in test [19] it was -0.876. For the same compound, the z-score in test [20] was -0.862 (inactive). The composite z-score in test [2] was 0.637.

For the compound `CCOC(=O)[C@H](Cc1ccccc1)NC(=O)CCC1CC(OC(=O)NCc2cccc3ccccc23)CC2(CCCC(COC(=O)NCC(c3ccccc3)c3ccccc3)O2)O1` (stereo not given in full), the z-score in test [1] is -0.0812 (inactive); in test [3], 9.16 (active); in test [4] it was 1.24 (inactive); in [5], -1.06 (inactive); in [6] it was -0.343 (inactive); in [7] it was 0.704. Further, the z-score is 0.782 (inactive) in [8]; 0.674 (inactive) in [9]; 0.347 in test [10]; 1.15 in [11]; -0.0155 in test [12]; -0.808 in test [13]. Further, the z-score in [14] was -3.22; in test [15] it was 0.632; in test [16], 0.353; in test [17], -0.151 (inactive); in [18], -0.107; in [19] it was -0.886. For the same compound, in [20], the z-score is 1.36 (inactive). In addition, the composite z-score in test [2] was -0.116.

Turning to `CCOC(=O)[C@H](CC(C)C)NC(=O)CCC1CC(OC(=O)NCCc2ccc(F)cc2)CC2(CCCC(COC(=O)NCCc3ccc(Cl)cc3)O2)O1` (stereo not given in full), the z-score is -1.29 (inactive) in [1]; 2.96 (inactive) in test [3]; -0.44 (inactive) in test [4]; 0.235 (inactive) in test [5]; 0.0264 (inactive) in [6]; -0.146 in test [7]. The z-score in test [8] was 0.333 (inactive); in [9], 1.32 (inactive); in test [10], 1.33; in [11], -0.977; in [12], 0.248; in [13], -0.49. Moreover, the z-score in test [14] was 0.73; in test [15] it was -1.23; in test [16], -1.04; in test [17], 0.133 (inactive); in test [18] it was -0.0969; in test [19] it was -0.232. Also, in test [20], the z-score was 0.608 (inactive). The compound also registered a composite z-score in test [2] of 0.18.

With `O=C1CCCC=C1C(O)CCCCBr` (stereo not given), the z-score in test [1] was 0.549 (inactive); in test [3], 3.79 (inactive); in [4], 1.15 (inactive); in test [5], 1.02 (inactive); in [6], 0.759 (inactive); in test [7], 0.231. Further, the z-score is -0.772 (inactive) in test [8]; 0.241 (inactive) in test [9]; -0.921 in test [10]; -1.75 in test [11]; 0.593 in [12]; -4.6 in test [13]. The z-score is -3.52 in test [14]; -3.71 in [15]; -0.504 in test [16]; 0.482 (inactive) in test [17]; -0.967 in test [18]; -3.04 in [19]. The z-score in test [20] is -2.06 (inactive). In test [2], the composite z-score is 0.155.

`CCCCc1nc2c(c3c1C[C@H](C)OC3)CN(CCOc1ccccc1)CC2`: the z-score in [1] is 0.19 (inactive); in test [3], 1.3 (inactive); in test [4], -0.611 (inactive); in test [5], 0.128 (inactive); in test [6], -0.421 (inactive); in test [7], 1.86. Besides, the z-score was -0.201 (inactive) in test [8]; 0.25 (inactive) in [9]; 0.747 in test [10]; 1.71 in test [11]; 0.734 in [12]; 0.681 in [13]. For the same compound, the z-score in test [14] is 0.039; in [15] it was -0.657; in test [16], 1.76; in test [17], 0.494 (inactive); in test [18], 0.539; in test [19], 0.568. Besides, in test [20], the z-score is -0.682 (inactive). In test [2], the composite z-score was -0.0186.
